Screening results deposited in PubChem BioAssay by several laboratories.
Only some compounds are listed: those with a hit (about 4.9% of all), similar ones and a draw of the others.
Platelet DG rel = inhibitors of platelet dense granule secretion, primary screen, cell-based, MLPCN, human platelets; human platelet-rich plasma, SFLLRN dense granule ATP release, luminescence; inhibition, %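 (compounds screened at 7.5 µM in platelet-rich plasma)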; actives 0.22% (n = 300,000); AID 1663, 2009;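 active means mean replicate score, as percent of positive control, at or above 50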
dFosB activator = activators of delta FosB homodimer, primary screen, biochemical, fluorescence polarization, TAMRA-CDK5 oligo, single point; AID 493131, 2011; purified delta FosB; percent of positive-control signal above neutral wells; activation, % at 25 µM; actives 0.99% (n = 340,000);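 active means mean activation above about 17%, with every replicate also reaching it, limit read from the data, passing the limit was not always enough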
Target sequence (P13346 whole entry, looked up): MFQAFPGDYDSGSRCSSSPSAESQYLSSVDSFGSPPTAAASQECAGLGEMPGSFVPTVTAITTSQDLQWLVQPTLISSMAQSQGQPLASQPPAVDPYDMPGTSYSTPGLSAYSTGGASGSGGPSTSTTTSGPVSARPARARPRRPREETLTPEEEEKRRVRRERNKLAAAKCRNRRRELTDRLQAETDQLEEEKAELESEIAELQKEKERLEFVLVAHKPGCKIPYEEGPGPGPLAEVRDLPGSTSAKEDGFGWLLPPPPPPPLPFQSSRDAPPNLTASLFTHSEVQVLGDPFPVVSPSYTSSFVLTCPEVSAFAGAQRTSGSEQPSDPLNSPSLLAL
MPTP block = mitochondrial permeability transition pore inhibitors, primary screen, biochemical, isolated mouse mitochondria, absorbance; Ca2+ swelling absorbance, 30 min; inhibition, % at 10 µM; actives 1.4% (n = 360,000);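 active means inhibition of 50% or more, scaled per plate between neutral and stimulator controls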
HSF1 inh = HSF1 inhibitors in luciferase reporter cells, primary screen, cell-based, NIH3T3, luminescence; NIH3T3-HGL HSE-luciferase, MG132-induced, luminescence 8 h; stronger effect = lower value; actives 0.77% (n = 300,000); activity change, negative = inhibition, % at 7.5 µM (by protocol);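 active means more than half of replicate wells show activity change below -50%, luminescence cut by over half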;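 further: luciferase reports HSF-1 transcriptional activity via heat shock element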
HSF-1 act = HSF-1 activators, primary screen, NIH3T3-HGL cells, MG132 stress, luminescence, single point. NIH3T3-HGL HSF-1 luciferase reporter, 8 h; 100% = twice DMSO control signal. activation, % at 9 µM. actives 1.7% (n = 300,000). AID 504408, 2011;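 active means mean replicate activation of at least 50% with a set share of replicates each reaching 50%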
HSP90 inh = HSP90 inhibitors, primary screen, cell lysate, luminescence; Heat shock protein HSP 90 (rabbit reticulocyte lysate; luciferase refolding); Rabbit reticulocyte lysate, luciferase refolding luminescence, 3 h; inhibition, % at 5.6 µM; actives 0.91% (n = 290,000); AID 1789, 2009;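 active means inhibition above the screen-wide mean plus 3 SD, computed separately per campaign, cut at about 16% in these data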;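 further: inhibitors lower the luminescence because luciferase stays unfolded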
MPTP counter = fluorescence retest of MPTP screen hits in isolated mitochondria, single concentration. shares compounds with MPTP block. membrane potential, Rhodamine 123 fluorescence. inhibition, % at 10 µM. actives 78% (n = 5,000). AID 624504, 2012; in the data active means inhibition above about 22%
MPTP abs DR = mitochondrial permeability transition pore inhibitors, dose response, biochemical, absorbance, uHTS hits; shares compounds with MPTP block; IC50, µM; AID 651561, 2012; actives 58% (n = 780); isolated mitochondria swelling; in the data active means IC50 below about 20 µM
MPTP counter DR = fluorescent counter-screen in isolated mitochondria, dose response, counter-screen for MPTP inhibitor project, biochemical, fluorescence, uHTS hits. shares compounds with MPTP block. isolated mitochondria counterscreen, fluorescence read-out. IC50, µM. actives 49% (n = 780). AID 651564, 2012; in the data active means IC50 below about 80 µM
Hits are given with their value; i = inactive; ? = inconclusive; nt = no result shown.

SMILES	Platelet DG rel	dFosB activator	MPTP block	HSF1 inh	HSF-1 act	HSP90 inh	MPTP counter	others
c1ccc2[nH]c(-c3ccncc3)nc2c1	i	i	i	i	i	i	nt
Cc1ccc(C(NC(=O)NC(C)c2ccccc2)C(Cl)(Cl)Cl)cc1F (stereo unspecified)	i	i	76	i	i	i	83
COC(=O)c1c(NC(=O)c2nc3ccccc3s2)sc2c1CC(C)(C)NC2(C)C	i	i	60	i	i	i	i	MPTP abs DR=i;MPTP counter DR=i
CC(C)(C)c1ccc(S(=O)(=O)NC(=O)C2(C)CCN2C(=O)C2CC2)cc1 (stereo unspecified)	nt	nt	i	nt	nt	nt	nt
Cc1oc(S(=O)(=O)N2CCCCC2)cc1NC(=O)Nc1ccc(Cl)cc1	i	i	83.7	i	i	i	78.5
CCCCN(C(=O)CN(C)CC(=O)Nc1cccc(OC)c1)c1c(N)n(CCCC)c(=O)[nH]c1=O	nt	i	i	nt	nt	nt	nt
CCCCn1c(SC(C)C(=O)NCC2CCCO2)nc2cc(C(=O)OC)ccc2c1=O (stereo unspecified)	i	i	i	i	i	nt	nt
Cc1cc(C)n2nc(C(=O)Nc3cccc(S(=O)(=O)N(C)c4ccccc4)c3)nc2n1	i	i	i	i	i	i	nt
O=C(NNC(=S)Nc1cccc(Cl)c1)c1ccccc1OC(F)F	i	i	86.5	i	i	i	90.0
O=C(NCCc1ccc(Cl)cc1)Nc1ccc(Cl)cc1	i	i	78	i	i	i	98
Cc1ccc2c(c1)N(Cc1cccc(Cl)c1)C(=O)c1cccnc1O2	i	i	i	i	i	i	nt
OC(c1ccc(F)cc1)c1nc(-c2ccncc2)cs1 (stereo unspecified)	nt	nt	65	nt	nt	nt	57
CC(=O)c1ccc(NC(=S)NC2CCCC(C)C2C)cc1 (stereo unspecified)	i	i	71	i	i	i	75
O=C(NCc1cccnc1)c1ccc(COc2cccc3ccccc23)o1	i	i	i	i	i	i	nt
Clc1cccc2c1Sc1ccccc1CC2N1CCNCC1 (stereo unspecified)	i	i	93	i	i	i	i
O=C(Nc1cccs1)Nc1c(F)c(F)c(F)c(F)c1F	i	i	96	i	i	i	84
COc1ccc(N/N=C/c2c(C(=O)O)ccc3ccccc23)cc1	i	i	82	i	i	i	52
Cc1csc2ncnc(N3CCN(S(=O)(=O)c4cccc(C(F)(F)F)c4)CC3)c12	i	i	97.0	i	i	i	93.0
Cn1cc(S(=O)(=O)NC[C@H]2O[C@@H](n3cnc4c(N)ncnc43)[C@H](O)[C@@H]2O)cn1	nt	i	i	nt	nt	nt	nt
CC(=O)N1c2ccc(S(=O)(=O)N3CCCC3)cc2CC1C(=O)NC(C)C (stereo unspecified)	i	i	i	i	i	i	nt
O=C(/C=C/c1ccc2c(c1)OCCCO2)c1ccccc1O	i	i	i	i	i	i	nt
O=C(/C=C/[C@H]1O[C@@H](n2ccc(=O)[nH]c2=O)[C@H](O)[C@@H]1O)NCCN1CCOCC1	nt	nt	i	nt	nt	nt	nt
S=C(NCCc1ccccc1)Nc1cccc2cnccc12	i	i	86	i	i	i	85
CCCCNC(=O)C1(C)CCCCN1Cc1ccc2ccccc2c1 (stereo unspecified)	nt	nt	i	nt	nt	nt	nt
CCCN(CCC)S(=O)(=O)c1ccc(C(=O)Nc2nc(-c3ccccc3)c(C(=O)OCC)s2)cc1	i	i	80	i	i	i	i	MPTP abs DR=14;MPTP counter DR=12
SMILES	Platelet DG rel	dFosB activator	MPTP block	HSF1 inh	HSF-1 act	HSP90 inh	MPTP counter	others
O=C(NN=Cc1c(O)ccc2ccccc12)c1ccc2c(c1)OCO2	nt	i	i	nt	nt	nt	nt
O=C(Nc1cccc(F)c1)c1cc(S(=O)(=O)NCCC2=CCCCC2)ccc1F	i	i	63	i	i	i	78
COc1ccccc1C(CNC(=O)c1cccc(S(=O)(=O)Nc2ccc(F)cc2)c1)N1CCCC1 (stereo unspecified)	nt	i	i	nt	nt	nt	nt
Cc1ccc(OCC(=O)Nc2ccncc2)c(C)c1	i	i	73.3	i	i	i	47.7
COc1ccc(C(=O)N2CCOC2CNC(=O)C(=O)NCc2ccc3c(c2)OCO3)cc1 (stereo unspecified)	i	i	i	i	i	i	nt
O=C(CSc1nc2ccccc2s1)NNC(=S)Nc1ccc(Br)cc1	i	i	81.9	i	i	i	83.0
CCCCCCC[C@@H](C/C=C/CCC(=O)N(C)C/C(=C/Cl)C/C(=C\C(=O)N1C[C@H](O)CC1=O)OC)OC	nt	i	74	nt	nt	nt	102
CC(C)CCN(C(=O)CNC(=O)c1cccs1)C(C(=O)NC1CCCC1)c1ccncc1 (stereo unspecified)	i	i	i	i	i	i	nt
O=C(COC(=O)C1(c2ccc(F)cc2)CCCC1)NCc1ccco1	i	i	90	i	i	i	i	MPTP abs DR=i;MPTP counter DR=61
COc1cccc(-c2nc(CS(=O)(=O)CC(=O)Nc3cc(C)ccc3C)c(C)o2)c1	i	?	i	i	i	i	nt
Cc1ccc2[nH]c3c(=O)n(N)c(=O)[nH]c3c2c1	i	nt	i	i	i	i	nt
CC1CCN(c2cc(N3CCOCC3)c([N+](=O)[O-])cc2F)CC1	i	i	i	i	i	i	nt
CN(C)c1ccc(C=c2c3cc(O)ccc3n3c2cc(-c2ccccc2)[n+]3C)cc1	nt	81.6	53.4	nt	nt	nt	58.9
CSCCC(NC(=O)c1ccc(Cl)cc1)C(=O)OCC(=O)Nc1ccc(C#N)cc1 (stereo unspecified)	i	i	50	i	i	i	44
CCCn1c(N)c(C(=O)COC(=O)CNC(=O)c2ccc(C)c(C)c2)c(=O)n(C)c1=O	nt	i	i	nt	nt	nt	nt
O=C1c2cc(Br)ccc2N(Cc2ccc(Br)cc2)S(=O)(=O)C1c1cc(Cl)c(Cl)cc1[N+](=O)[O-] (stereo unspecified)	nt	i	66	nt	nt	nt	i
O=C(c1ccccc1-c1nc2ccccc2[nH]1)N1CCOCC1	i	i	i	i	i	i	nt
CC(=O)c1c(C)[nH]c(C(=O)Nc2ccc(C)c(S(=O)(=O)Nc3ccc(C)cc3C)c2)c1C	i	i	92	i	i	i	72
